Screens: PubChem BioAssay, several laboratories
Pyk2 oligo antag = antagonists of Pyk2 self-association, primary screen, Q293 cells, FERM NanoBiT luminescence, HTS | 99,000 compounds, 0.83% hits | active compounds read low | z-score (the deposit names both 25 µM and 10 µM) | Protein-tyrosine kinase 2-beta (Homo sapiens), Q14289;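 active = Z-score of -3 or lower, scaled per plate to the spread of control and sample wells; inactive = z-score above -3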;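 also: negative z-score means lost luminescence so less FERM oligomerization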
PLK1 kinase inh = human PLK1 kinase inhibitors, primary screen, biochemical, TR-FRET; Serine/threonine-protein kinase PLK1 (Homo sapiens), P53350; recombinant PLK1 kinase, TR-FRET peptide phosphorylation; inhibition, % at 10 µM; 97,000 compounds, 0.53% hits;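 active = inhibition of 50% or more in the single-concentration screen; inactive = inhibition below 50%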
Target sequence (P53350 whole entry, looked up): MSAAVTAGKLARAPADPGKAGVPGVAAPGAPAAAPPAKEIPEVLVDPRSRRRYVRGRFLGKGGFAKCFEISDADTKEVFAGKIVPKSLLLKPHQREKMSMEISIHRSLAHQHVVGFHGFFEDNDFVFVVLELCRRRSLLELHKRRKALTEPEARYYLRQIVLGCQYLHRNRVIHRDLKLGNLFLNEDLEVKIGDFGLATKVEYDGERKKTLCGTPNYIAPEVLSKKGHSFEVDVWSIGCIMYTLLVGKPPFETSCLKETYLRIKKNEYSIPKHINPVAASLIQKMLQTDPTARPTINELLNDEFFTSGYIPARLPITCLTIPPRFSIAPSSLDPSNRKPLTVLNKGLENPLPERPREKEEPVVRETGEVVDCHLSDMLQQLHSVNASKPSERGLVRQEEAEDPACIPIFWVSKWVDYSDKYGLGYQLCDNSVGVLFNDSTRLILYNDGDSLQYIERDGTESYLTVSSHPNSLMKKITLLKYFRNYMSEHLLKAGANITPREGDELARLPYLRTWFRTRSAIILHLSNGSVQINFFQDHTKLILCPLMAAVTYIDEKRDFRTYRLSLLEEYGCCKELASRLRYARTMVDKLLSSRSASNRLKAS
Plk1 PBD FP = Plk1 polo box domain binding inhibitors, primary screen, biochemical, fluorescence polarization. Serine/threonine-protein kinase PLK1 (Homo sapiens), P53350. Plk1 PBD phosphopeptide binding. inhibition, %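 (tested at about 20 µM)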. 97,000 compounds, 0.13% hits. AID 693, 2007; in the data active = inhibition above about 34%, passing the limit was not always enough
sEH inh = soluble epoxide hydrolase inhibitors, primary screen, biochemical, human sEH; Bifunctional epoxide hydrolase 2 (Homo sapiens), P34913; recombinant human sEH enzymatic activity assay; inhibition, % at 2 µM; 91,000 compounds, 0.34% hits; AID 707, 2007; in the data active = inhibition above about 80%
sEH activator = soluble epoxide hydrolase activators, primary screen, biochemical, human sEH; Bifunctional epoxide hydrolase 2 (Homo sapiens), P34913; purified human sEH enzymatic activity, activator screen; activation, % at 2 µM; 91,000 compounds, 0.04% hits; AID 717, 2007; in the data active = activation above about 37%
Numbers stand for hits; - = inactive; . = no result shown. An excerpt weighted towards active compounds, which were near 1.6% of everything screened.

SMILES | Pyk2 oligo antag | PLK1 kinase inh | Plk1 PBD FP | sEH inh | sEH activator
Cc1ccc(Cn2ccc(=O)c(Cc3c(Cl)cccc3Cl)c2C)cc1 | - | - | - | 90 | -
CCc1c(C#N)c(SCCC(=O)Nc2cccc(OC)c2)nc2c1C(=O)CC(C)(C)C2 | - | - | - | - | -
CCc1ccc(-c2cc(C(F)(F)F)n3nc(C(=O)Nc4cnn(Cc5ccc(C)cc5)c4)cc3n2)s1 | - | - | - | - | -
COc1cc(S(=O)(=O)N2CCN(c3ccccc3F)CC2)ccc1Cl | -3 | . | . | . | .
CCCNC(=O)CS(=O)Cc1nc(-c2ccc(OC)cc2)oc1C (stereo unspecified) | . | 67.5 | - | . | .
O=C(COc1ccccc1F)Nc1nnc(-c2ccncc2)s1 | - | 54.3 | - | - | -
COc1c2occc2c(OC)c2c(=O)cc(C(F)(F)C(F)(F)F)oc12 | -3.2 | - | - | - | -
O=C(NC1CCCCCCC1)C1CCN(c2nc3ccccc3o2)CC1 | - | - | - | 93 | -
CCOC(=O)C1CCN(CC(O)COc2ccc(C(C)(C)C)cc2)CC1 (stereo unspecified) | - | - | - | - | -
Cc1snc(S(=O)(=O)Cc2ccccc2Cl)c1C#N | - | - | - | - | -
CCOC(=O)CSc1nc(Nc2ccc3c(c2)OCO3)c2ccccc2n1 | -3.02 | - | - | - | -
COc1cccc(C2CC(=O)NC(SC)=C2C#N)c1 (stereo unspecified) | . | 68.6 | - | . | .
Cc1oc(-c2ccc(Cl)cc2)nc1CN1CCCC(C(=O)N2CCN(C(=O)c3ccco3)CC2)C1 (stereo unspecified) | . | 61.6 | - | . | .
Cc1cccc2cc(-c3ccccc3)c(-c3ccccc3)c[n+]12 | - | . | . | . | .
COc1ccc(S(=O)(=O)N2CCN(c3ccccc3OC)CC2)cc1OC | - | - | - | - | -
COc1cccc(-c2csc(N3CCN(C(=O)NC45CC6CC(CC(C6)C4)C5)CC3)n2)c1 | - | - | - | 81.9 | -
COc1ccc(OCC(=O)N2CCN(C(=O)c3ccco3)CC2)cc1 | - | - | - | - | 40.7
CCOC(=O)C1CCN(CC(O)COc2ccc(C(C)=O)cc2)CC1 (stereo unspecified) | . | 65 | - | . | .
Cc1ccc(-c2nc(CS(=O)CC(=O)NCCC(C)C)c(C)o2)cc1 (stereo unspecified) | . | 67.0 | - | . | .
CC(C)N(Cc1nc(-c2ccccc2)no1)C(=O)c1ccc(Cl)cc1 | . | - | - | - | -
CCCCCCCCOC(=O)c1ccc(N)cc1 | -3.3 | - | - | - | -
O=C(O)CCc1nnc2n(Cc3ccc(F)cc3)c(=O)c3ccccc3n12 | . | - | - | - | -
CCOC(=O)c1cccc(NC(=O)C2CCN(S(=O)(=O)c3cccs3)CC2)c1 | - | - | - | - | -
c1ccc(Cn2nnc3c(N4CCCCCC4)ncnc32)cc1 | . | - | - | - | -
CC(=O)C(N=Nc1ccccc1)(Sc1nnc(-c2ccccc2)n1-c1ccccc1)C(=O)Nc1ccccc1 (stereo unspecified) | - | - | - | - | -
SMILES | Pyk2 oligo antag | PLK1 kinase inh | Plk1 PBD FP | sEH inh | sEH activator
O=c1oc2cc(O)ccc2c2c1CCCC2 | - | - | - | - | -
CCN(CC)c1ncnc2c1ncn2Cc1c(Cl)cccc1Cl | -3.06 | - | - | - | -
CCOC(=O)c1c(-c2cccs2)csc1NC(=O)CN(CC)CC | -3.62 | - | - | - | -
Cc1nn(-c2cc(N3CCCCCC3)ccc2[N+](=O)[O-])c(=O)c2ccccc12 | -4.14 | - | - | - | -
O=C(O)c1ccccc1-c1ccccc1C(=O)NCCCO | - | - | - | - | 37.1
Nc1ncncc1-c1ccc([N+](=O)[O-])cc1 | - | - | - | - | -
Cn1c2c(c(=O)n(C)c1=O)C(C(F)(F)F)(C(F)(F)F)N=C(c1ccc(Cl)cc1)N2 | -3.3 | - | - | - | -
CCOC(=O)N1CCC(NC(=O)C2CCN(C(=O)N3CCOc4ccccc43)CC2)CC1 | - | 54.5 | - | - | -
CCCCCCc1cc2cc(-c3nnc(-c4ccccc4OC)o3)c(=O)oc2cc1O | -3.1 | - | - | - | -
COc1ccc(OCC(=O)NCCCN2CCOCC2)cc1 | - | - | - | - | -
Cc1cc(C)c2nc(-c3ccccn3)cc(C(=O)Nc3ccc(S(=O)(=O)Nc4cc(C)on4)cc3)c2c1 | -3.03 | - | - | - | -
CC1(C)Cc2c(C#N)c(NCCCO)nc(-c3ccccc3)c2CO1 | . | 67 | - | . | .
O=C(NC1CCCCCCC1)C1CCN(S(=O)(=O)N2CCC3(CC2)OCCO3)CC1 | - | - | - | 87.9 | -
CCSCCOC(=O)C1=C(C)NC(=O)NC1c1ccccc1 (stereo unspecified) | . | 61 | - | - | -
O=C(Nc1nnc(-c2ccc(Cl)s2)o1)C1CCCCC1 | . | - | - | - | -
Cc1cc(C2C(C#N)=C(N)Oc3n[nH]c(C)c32)c(C)s1 (stereo unspecified) | - | - | - | - | -
Cc1n[nH]c(=O)nc1Nc1ccc(O)cc1 | - | - | - | - | -
Cc1cc(C)c2oc(-c3ccc(C)c(NC(=S)NC(=O)c4cccs4)c3)nc2c1 | -3.67 | - | - | - | -
Cn1c(=O)c2c(nc(NCc3ccco3)n2C/C=C/c2ccccc2)n(C)c1=O | -3 | . | . | . | .
CCOC(=O)c1sc(C)c2c1NC(C)(c1ccccc1)NC2=O (stereo unspecified) | - | - | - | - | -
COc1ccc(Cn2ccc(=O)c(Cc3c(Cl)cccc3Cl)c2C)cc1 | - | - | - | - | -
CCOC(=O)C1C(=O)Oc2ccc3ccccc3c2C1C1CCOC1=O (stereo unspecified) | . | 63 | - | . | .
COc1ccc(C(=O)/C=C/c2ccccc2OC)c(OC(=O)c2ccc([N+](=O)[O-])cc2)c1 | -3.3 | - | - | - | -
Cc1cccc2c1-c1sc(C(=O)Nc3nccs3)cc1CO2 | . | - | - | - | 52.6
O=C(CC1Oc2ccccc2NC1=O)NC1CC1 (stereo unspecified) | . | - | - | - | -
SMILES | Pyk2 oligo antag | PLK1 kinase inh | Plk1 PBD FP | sEH inh | sEH activator
O=C1OC(c2ccc3c(c2)OCO3)N(C(=O)c2ccc(Cl)c(Cl)c2)c2ccccc21 (stereo unspecified) | -3.25 | - | - | - | -
NC(=O)CSc1nnc(CCc2nc3ccccc3[nH]2)n1-c1ccccc1 | . | - | - | - | -
Nc1ncnc2oc(-c3ccco3)c(-c3ccco3)c12 | - | 56 | - | - | -
CC(=O)NC1(C(F)(F)F)C(=O)Nc2c1c(=O)n(C)c(=O)n2C (stereo unspecified) | - | - | - | - | -
Cc1ccccc1C(=O)N1CCN(c2ccc(NC(=O)CSc3ccc(Cl)cc3)cc2)CC1 | - | - | - | 86 | -
COc1ccc(Cl)cc1NC(=O)CSc1nnc(CN2CCOCC2)n1-c1ccc(Cl)cc1 | - | - | - | - | -
CCOC(=O)c1cc2c(ccn2C)n1CC(=O)N1CCN(c2ccccc2OC)CC1 | . | - | - | - | -
Cc1ccc(-n2nnnc2SCC(N)=O)c(C)c1 | - | - | - | - | -
